# Only some compounds are listed: those with a hit (about 21% of all), similar ones and a draw of the others.
# Pf growth 96h: Primary qHTS for delayed death inhibitors of the malarial parasite plastid, 96 hour incubation | P. falciparum luciferase reporter growth, 96 h | Potency, µM (titrated, usually from 28.7 µM), for the others: at the highest dose activity change, negative = inhibition, most hits filed as inhibitors | 6.9% of 320,000 active; note: potency is the fitted concentration of half-maximal effect; % is set by controls: 0 for no effect and ±100 for the full control effect
#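 Compounds incubated with erythrocytes infected by luciferase-expressing P. falciparum (2% hematocrit, 0.05% parasitemia final) for 96 hours, 37 C in 5% CO2. Growth inhibition scored as decreased luciferase luminescence.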
# SARS PLP yeast: qHTS of Yeast-based Assay for SARS-CoV PLP | S. cerevisiae expressing SARS-CoV PLpro, growth rescue | Potency, µM (highest dose often 32.9 µM), inactives show at the highest dose activity, positive = growth rescue, actives largely listed as activators | 0.19% of 330,000 active; calls by dose curve; note: potency is the fitted concentration of half-maximal effect; 0% is about no effect; nearly all actives have a fitted effect of over 55% in size
# NS1 function inh: qHTS Assay for Inhibitors of Influenza NS1 Protein Function. Potency, µM (top dose mostly 46.1 µM), for the others: at the top dose activity, positive = more growth. 0.4% of 270,000 active. AID 2326, 2010; calls by dose curve; note: potency is the fitted concentration of half-maximal effect; actives are rising curves; nearly all actives have a fitted effect of over 50% in size
#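 Read-out: OD600 growth recovery of NS1-expressing budding yeast. Cells grown overnight at 30C in -URA glucose medium, washed, resuspended and diluted 1:100 in 2% galactose assay medium, pH 6.0. Same strain lacking NS1 served as positive control.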
# Shiga toxin inh: A qHTS for Small Molecule Inhibitors of Shiga Toxin. AID 2315, 2010. Vero cells, Shiga toxin protein synthesis inhibition reporter. 9.2% of 290,000 active. inhibition, % at 38.7 µM; in the data active = inhibition mostly above about 28%, no sharp cut-off; inactive = mostly below about 43%; note: 0% is about no effect
# Cycloheximide cs: Cycloheximide Counterscreen for Small Molecule Inhibitors of Shiga Toxin. cell reporter, cycloheximide protein synthesis inhibition counterscreen. max response, %. 12% of 300,000 active. AID 2314, 2010; in the data active = max response mostly above about 13%, no sharp cut-off; inactive = mostly below about 14%; note: read at 38.3 µM for the half of the compounds with a filed dose; 0% is about no effect
# Pf growth 48h: Primary qHTS for delayed death inhibitors of the malarial parasite plastid, 48 hour incubation. 5.9% of 310,000 active. P. falciparum luciferase growth in erythrocytes, 48 h. Potency, µM (series often up to 28.7 µM), for the others: at the highest dose activity change, negative = inhibition, most hits filed as inhibitors; note: potency is the fitted concentration of half-maximal effect; % is set by controls: 0 for no effect and ±100 for the full control effect
#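 Firefly luciferase activity from engineered P. falciparum reports growth; inhibitors lower the luminescent signal. Cultures contained 2% hematocrit erythrocytes at 0.1% final parasitemia.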
# Starred values were filed as active, the others as inactive; ? = inconclusive; · = no result shown; [ ] = another dose, or the depositor's remark. Unless noted, calls come from the whole dose curve; as a rule, active = well fitted inhibition curve with a large enough effect; inconclusive = small, poorly fitted or top-dose-only effect, or another doubt; inactive = no such curve, though single readings can be large or run the other way.
SMILES,Pf growth 96h,SARS PLP yeast,NS1 function inh,Shiga toxin inh,Cycloheximide cs,Pf growth 48h
COc1ccc(-c2c[n+]3c4n2CCCCC4=C(c2ccc(Br)cc2)C3)cc1,2.1µM*,-6%,3%,-12,-5,3.7µM*
CN1C(=O)/C(=C/c2ccccc2OCc2ccccc2F)NC1=S,19%,8%,1%,-16,-3,8%
Cc1cnc(C(=O)Nc2ccccc2-n2cccc2)cn1,12µM*,-5%,-5%,9,3,8%
CSc1nc(Cc2ccc(Cl)cc2)nc2ccccc12,-3%,-16%,-19%,19,-5,41%
Cc1ccc(/C=N/NC(=O)C2CC(=O)N(c3ccccc3)C2)s1 (stereo not given),93%,2%,-10%,-2,8,12%
O=C(NNC(=O)C1CC(=O)N(Cc2ccccc2)C1)c1ccc(Br)cc1 (stereo not given),2.3µM*,24%,9%,-1,2,26%
COc1ccc(-n2cnnc2SCC(=O)Nc2ccccc2F)cc1,15%,0%,-4%,-4,-3,13%
N#CCCS(=O)(=O)c1nnnn1-c1ccccc1,-11%,-32%,-242%,6,19*,?
Cn1c(=O)c2c(ncn2CC(O)CNc2cccc(Cl)c2)n(C)c1=O (stereo not given),-9%,-1%,3%,-10,6,-11%
O=C(Nc1ccccc1)Nc1ccc2c(c1)CCC2,4%,-1%,17%,156*,81*,73%
Cc1c(C(=O)NC(c2ccccn2)C(F)(F)F)oc2c(F)cccc12 (stereo not given),?,3%,8%,-15,-2,13%
Cc1ccc(Sc2ncccc2COC(=O)Nc2c(C)cccc2C)cc1,7.4µM*,-21%,12%,-6,2,?
CC(C)(C)CC(=O)Nc1cccc(-c2cn3cccnc3n2)c1,-45%[1.15 µM],0%,4%,87*,38*,136%
CCOc1cc(NC(=S)NCCCN2CCOCC2)c(OCC)cc1NC(=O)C1CC1,?,11%,0%,-5,-4,49%
Cc1ccc(C(=O)Nc2ccc(N3CCN(C(=O)c4cccs4)CC3)cc2)c(Cl)c1,48%,-1%,16%,20,5,9.3µM*
CC1CCCCC12NC(=O)N(CC(=O)OCc1ccccc1F)C2=O (stereo not given),·,-6%,·,·,·,·
CC(C)CC(=O)NC(NC(=S)Nc1ccccc1)C(Cl)(Cl)Cl (stereo not given),3%,-4%,-1%,-4,1,13µM*
CCOc1ccc(C(=O)Nc2nnc(C3=COCCO3)o2)cc1,-28%,-2%,-15%,19,8.4*,-22%
CC(C)[C@H](NC(=O)c1ccccc1)C(=O)OCC(=O)Nc1sccc1C(N)=O,·,2%,·,·,·,·
O=C(NC(=S)N1CCCc2ccccc21)c1ccco1,-13%,0%,10%,82*,33*,148%
CC(=O)OCC(=O)[C@@]1(OC(C)=O)[C@@H](C)C[C@H]2[C@@H]3C[C@H](F)C4=CC(=O)C=C[C@]4(C)[C@@]3(F)[C@@H](O)C[C@@]21C,?,0%,-11%,-2,-3,?
CCCC(=O)Nc1ccc2c(c1)nc1n2CCN(C2CCCCC2)C1,?,-1%,4%,4,2,?
CC1CCN(CCOCCOc2ccc(Cl)cc2Br)CC1,6.6µM*,-4%,-10%,-33,-4,?
Cc1ccc(NC(=O)CCn2nc(C)cc2C)c(C)c1,12µM*,?,0%,-16,8,0%
CCc1cccc(Oc2nn[nH]n2)c1,?,8%,0%,3,4,-19%
O=S(=O)(c1ccccc1)N1CCN(c2nc(-c3cccnc3)nc3ccccc23)CC1,8.3µM*,-2%,·,·,·,?
COc1ccc(S(=O)(=O)N(C)C[C@H]2Oc3ccc(NC(=O)NC4CCCCC4)cc3C(=O)N([C@H](C)CO)C[C@@H]2C)cc1,·,7%,·,·,·,·
O=C(CSc1nnc(CNc2ccc(F)cc2)n1Cc1ccccc1)NCc1ccco1,?,2%,-4%,9,-3,?
COc1ccc(/C(C)=N\NS(=O)(=O)c2ccccc2)cc1OC,-1%,4%,0%,-12,0,-8%
